This is one part of a sample in which hits are shown more often than they occur.
Dicer processing: human Dicer pre-microRNA cleavage inhibition; Q9UPY3; cat-ELCCA pre-miR-21 Dicer processing, chemiluminescence; stronger effect = higher value; z-score at 25 µM; 6% of 47,000 active; AID 1347074; in the data active = z-score above about 3, passing the limit was not always enough;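 note: higher signal means more uncleaved substrate so more Dicer inhibition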
Target sequence (Q9UPY3 whole entry, looked up): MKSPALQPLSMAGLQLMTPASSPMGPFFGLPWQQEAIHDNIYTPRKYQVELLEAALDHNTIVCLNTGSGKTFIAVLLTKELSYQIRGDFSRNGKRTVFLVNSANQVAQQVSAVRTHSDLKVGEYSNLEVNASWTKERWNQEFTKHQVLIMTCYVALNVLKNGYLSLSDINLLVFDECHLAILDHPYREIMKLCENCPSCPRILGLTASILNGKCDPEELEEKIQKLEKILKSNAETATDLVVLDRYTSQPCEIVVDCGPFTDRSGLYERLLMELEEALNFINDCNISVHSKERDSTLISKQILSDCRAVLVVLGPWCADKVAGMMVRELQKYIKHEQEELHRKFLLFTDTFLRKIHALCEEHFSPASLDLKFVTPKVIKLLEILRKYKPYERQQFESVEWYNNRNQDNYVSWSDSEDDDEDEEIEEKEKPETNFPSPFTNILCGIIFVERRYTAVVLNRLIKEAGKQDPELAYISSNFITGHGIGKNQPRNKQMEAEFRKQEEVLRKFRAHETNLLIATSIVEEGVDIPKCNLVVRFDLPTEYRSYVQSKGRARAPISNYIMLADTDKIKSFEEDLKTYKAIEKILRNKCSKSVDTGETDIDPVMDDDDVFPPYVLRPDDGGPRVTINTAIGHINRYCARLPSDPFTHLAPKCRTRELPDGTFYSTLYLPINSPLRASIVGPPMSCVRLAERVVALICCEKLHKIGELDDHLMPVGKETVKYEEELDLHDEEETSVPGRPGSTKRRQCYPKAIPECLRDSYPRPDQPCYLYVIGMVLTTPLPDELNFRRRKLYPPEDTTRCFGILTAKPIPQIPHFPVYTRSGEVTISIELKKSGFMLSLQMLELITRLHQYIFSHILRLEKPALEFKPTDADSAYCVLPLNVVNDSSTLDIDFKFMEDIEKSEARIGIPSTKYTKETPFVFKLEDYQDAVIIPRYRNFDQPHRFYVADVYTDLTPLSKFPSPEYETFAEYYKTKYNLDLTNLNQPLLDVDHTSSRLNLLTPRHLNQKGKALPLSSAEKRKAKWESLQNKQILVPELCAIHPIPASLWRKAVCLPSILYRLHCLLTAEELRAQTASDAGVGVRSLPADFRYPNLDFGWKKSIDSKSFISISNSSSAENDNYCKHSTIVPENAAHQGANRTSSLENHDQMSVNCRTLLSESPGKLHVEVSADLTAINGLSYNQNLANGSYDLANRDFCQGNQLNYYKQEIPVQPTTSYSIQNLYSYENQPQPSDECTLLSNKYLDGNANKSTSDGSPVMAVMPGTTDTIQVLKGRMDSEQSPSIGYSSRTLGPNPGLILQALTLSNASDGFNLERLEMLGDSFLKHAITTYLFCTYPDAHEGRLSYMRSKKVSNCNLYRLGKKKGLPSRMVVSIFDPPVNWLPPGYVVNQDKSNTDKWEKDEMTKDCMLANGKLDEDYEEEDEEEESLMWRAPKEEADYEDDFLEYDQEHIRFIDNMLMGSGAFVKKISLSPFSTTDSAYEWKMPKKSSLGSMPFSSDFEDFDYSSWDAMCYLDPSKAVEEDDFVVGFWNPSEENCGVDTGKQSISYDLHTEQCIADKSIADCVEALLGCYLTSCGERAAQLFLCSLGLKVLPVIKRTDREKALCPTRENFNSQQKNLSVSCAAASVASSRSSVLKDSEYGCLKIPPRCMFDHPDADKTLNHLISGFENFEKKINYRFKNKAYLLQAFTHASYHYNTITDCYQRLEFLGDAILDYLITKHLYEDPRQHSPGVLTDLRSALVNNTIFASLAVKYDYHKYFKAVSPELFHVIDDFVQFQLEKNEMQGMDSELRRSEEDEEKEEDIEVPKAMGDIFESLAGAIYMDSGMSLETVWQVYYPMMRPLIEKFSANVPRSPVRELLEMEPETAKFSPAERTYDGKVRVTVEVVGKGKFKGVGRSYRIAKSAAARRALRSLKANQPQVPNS
Numbers stand for hits; . = inactive.

SMILES	Dicer processing
COC(=O)c1cc(C)nc(Sc2ccccc2NC(=O)c2ccc(OC)cc2)n1	.
CCCn1c(NCc2cc(Cl)ccc2O)nc2ccccc21	.
Cc1ccc(N=Cc2c(C)[nH]n(-c3ccc(C)cc3)c2=O)cc1	3.97
CCCc1c(Cc2c(F)cccc2Cl)c(=O)oc2cc(OS(=O)(=O)c3cc(C)c(Cl)cc3Cl)ccc12	.
CCN1CCN(C(=O)c2c(C)oc3c2cc(OC(C)=O)c2ccccc23)CC1	.
OCCCc1nc2ccccc2n1CCCCOc1ccc(Cl)cc1	6.06
c1ccc(C2CCCC(c3ccccc3)S2)cc1 (configuration not stated)	4.8
C=CCN1C(=O)C2(/C(=C(/O)c3ccc(F)cc3)C(=O)C(=O)N2CCCN(C)C)c2ccccc21 (configuration not stated)	.
Cc1nonc1NC(=O)OC(C)C	.
O=C(c1ccc(Cl)cc1)N1c2ccccc2OC1c1ccc2c(c1)OCO2 (configuration not stated)	.
CCc1cc2c(=O)c(-c3nc4ccccc4n3C)coc2c(CN(CC)CC)c1O	.
CC1CC(=O)c2cnn(-c3nc4ccccc4s3)c2C1 (configuration not stated)	3.04
CCN(CC)CC(=O)N1c2ccccc2Sc2ccccc21	.
Cc1cc(O)c2c(c1)C(=O)c1cc(O)cc(O)c1C2=O	.
CCN1C(=O)C2(/C(=C(/O)c3ccc(Cl)cc3)C(=O)C(=O)N2CCN2CCOCC2)c2ccccc21 (configuration not stated)	.
O=C(Nc1ccc2c(c1)OCCO2)C1CCN(S(=O)(=O)c2ccc(Br)cc2)CC1	.
Cc1cccn2cc(CSc3cccc4cccnc34)nc12	.
Cc1ccc(-c2nc(NC(=O)C3CC3)sc2C)cc1Cl	.
Cn1c2ccccc2c2nnc(SCc3ccccc3)nc21	.
Cc1c(C#N)c(N)n(CCCn2cccn2)c1C	.
Clc1ccccc1-c1ccc(-c2nn3c(-c4ccco4)nnc3s2)o1	.
CCOC(=O)C1=C(C)NC2=C(C(=O)CCC2)C1c1cc(OC)c(OC)cc1Br (configuration not stated)	.
CCOc1ccc(S(=O)(=O)n2c(C)nc3ccccc32)c2ccccc12	.
C=CCn1c(SC(C(C)=O)C(=O)OCC)nnc1-c1ccncc1 (configuration not stated)	.
c1cc2c(cc1CNCCCN1CCOCC1)OCO2	5.75
SMILES	Dicer processing
Cc1ccsc1/C=C/c1ccnc(Sc2ncccc2[N+](=O)[O-])n1	.
O=C(Oc1ccc(F)cc1)c1cccs1	.
CCc1cc2c(=O)c(-c3nc4ccccc4[nH]3)coc2c(CN2CCCC(C)C2)c1O (configuration not stated)	3.3
CCCCC#Cc1cncc(C(=O)N/N=C/c2ccccc2)c1	.
CSc1ccc(-c2ncnn2-c2cccc(Cl)c2)cc1	.
Cc1ccc2oc(-c3cc(N)ccc3Cl)nc2c1	.
CC(=O)/C(=C\N(C)C)Sc1ccccc1	.
C#CCOC(=O)Nc1ccc(OC(C)C)nc1	.
CC(=O)OC[C@H]1O[C@@H](Oc2ccc3ccccc3c2)[C@H](OC(C)=O)[C@@H](OC(C)=O)[C@@H]1OC(C)=O	.
O=C1c2cccc3cccc(c23)C(=O)N1CC(=O)N1CCc2ccccc21	3.77
NC(=O)C1CCN(C(=O)CCC(=O)O)CC1	3.5
CN(C)c1ccc(C(=O)c2ccccc2C(=O)O)c(O)c1	3.25
CC1CCc2c(sc(NC(=O)Nc3ccc(Cl)cc3)c2C(N)=O)C1 (configuration not stated)	.
Nc1nc2c(C(=O)N3CCOCC3)nnn2c2ccccc12	.
O=[N+]([O-])c1cccc(NC2O[C@H](CO)[C@@H](O)[C@H](O)[C@H]2O)c1 (some centres not stated)	.
CC(C)CC(NC(=O)Cc1ccsc1)C(=O)NN (configuration not stated)	.
COc1ccc(C(=O)c2ccccc2O)c(O)c1	.
CCc1ccc(S(=O)(=O)N2CCN(Cc3ccc4c(c3)OCO4)CC2)cc1	.
CN(C)C=Nc1cc(Cl)c(-n2cccc2)cc1Cl	.
CSC1=C(C#N)C(=O)NC(C)(C)S1	.
CCOc1nc(-c2ccc(C)cc2)ccc1-c1noc(C(C)C)n1	.
Cc1cccc(/C=C/c2nn3c(-c4ccco4)nnc3s2)c1	3.39
O=c1[nH]c2ccccc2c(=O)n1CCSc1ccccc1	.
COc1ccc2c(c1)C(=O)/C(=C/c1ccccc1)CC2	.
CN1CCN(c2nc3c(c(=O)n(C)c(=O)n3C)n2Cc2c(F)cccc2Cl)CC1	.
SMILES	Dicer processing
COc1ccc(Cl)cc1N1C(=O)c2ccncc2C1=O	.
Oc1ccc(Cl)cc1C1=NN2C(C1)c1ccccc1OC2c1cccnc1 (configuration not stated)	.
c1ccc(-n2cnc3cc(NCc4ccco4)ccc32)cc1	4.72
c1ccc(CNc2nc3ccccc3n2CCN2CCOCC2)nc1	5.4
CCOC(=O)c1cnn(-c2ccccc2)c1NC(=O)Nc1cccc(Cl)c1	.
Nc1nonc1-c1nc2ccccc2n1Cc1ccc(-c2nn[nH]n2)cc1	.
Cc1nc(Nc2ncc3c(n2)CC(c2ccccc2)CC3=O)nc2ccccc12 (configuration not stated)	.
CCOc1cc(C2NC(C(=O)O)CS2)ccc1OCc1ccccc1F (configuration not stated)	.
CC(=O)Nc1cc2cc(NS(=O)(=O)c3ccc(Cl)cc3)ccc2oc1=O	.
COC(=O)C(C(=O)Nc1cc(C)on1)C1CCCC1 (configuration not stated)	.
Cc1c(C#N)c(NC(=O)c2ccc(Cl)cc2)n(Cc2cc(C(F)(F)F)cc(C(F)(F)F)c2)c1C	.
Clc1cc2nsnc2cc1Cl	.
COc1ccc(OC)c(-c2sccc2CC(=O)O)c1	3.8
C=CCOC(=O)C1=C(C)NC2=C(C(=O)CC(C)(C)C2)C1c1ccc(OCc2ccccc2)c(OC)c1 (configuration not stated)	.
O=C(Nc1cccc(Cl)c1)C1Sc2nnc(-c3ccccc3)n2NC1c1ccccc1 (configuration not stated)	.
COc1ccc(C2CC(=O)C3=C(C2)NC(C)=C(C(=O)OC(C)C)C3c2ccc(F)cc2)cc1OC (configuration not stated)	.
CSc1ccc(Cl)cc1NC(=O)c1c(C)noc1C	.
COC(=O)c1c(C)oc2ccc(OC(C)C(=O)OC)cc12 (configuration not stated)	.
O=C(Nc1cc(Cl)ccc1O)c1cccs1	.
CCCc1cnc(N2CCN(S(=O)(=O)c3sc4ccc(Cl)cc4c3C)CC2)nc1	.
CCOC(=O)CC(=O)CSc1nc(-c2cccs2)cc(-c2ccc(Cl)cc2)c1C#N	.
C=CCNc1nc(C2(C)CC3(CC(C)OC3=O)C(=O)O2)cs1 (configuration not stated)	3.5
CCCCCCc1c(O)nc(SCC(=O)O)[nH]c1=O	5.7
COC(=O)c1ccc(C2Oc3ccccc3C3CC(c4cc(OC)ccc4O)=NN32)cc1 (configuration not stated)	.
CC(C)Cc1nc2ccccc2n1C(C)C(=O)O (configuration not stated)	.
CCc1ccc(CN(C(=O)c2oc3cc(C)ccc3c2C)C2CCS(=O)(=O)C2)cc1 (configuration not stated)	.
COc1cccc(-n2c(/C=C/c3cn(C)c4ccccc34)nc3ccccc3c2=O)c1	.
CC1=N/C(=C\c2ccc3ccccc3c2)C(=O)O1	.
COC(=O)c1csc(S(=O)(=O)N=S(C)(=O)c2ccc(C(F)(F)F)cn2)c1OC (configuration not stated)	.
O=C(OCc1ccc(Cl)cc1)c1cnc(NNC(=O)C(F)(F)F)nc1C(F)(F)F	3.4

High-throughput results from PubChem.
